# PubChem BioAssay (NCATS)
# Results filed as inconclusive are left out. Activity calls are given as the source filed them. Unless noted, the call rests on the fitted dose curve; in most records, active means well fitted curve in the direction sought with a large enough effect; inconclusive means small, poorly fitted or top-dose-only effect, or another doubt; inactive means no such curve, though single readings can be large; an effect the other way counts as inactive or inconclusive.
# Key:
# [1] = qHTS drug screen for cell cycle checkpoint inhibitors in PARPi-resistant BRCA-mutant ovarian cancer cell lines. (AID 1963452; calls by dose curve); conditions: PEO1/OlaR viability, CellTiter-Glo luminescence, 96 h, stronger effect = lower value
# Method in brief: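 PEO1, PEO4 and PEO1/OlaR ovarian cancer cells, 600 per well, exposed 96 h at 37C to a dilution series. Viability read by CellTiter-Glo luminescence, normalized to DMSO and empty wells; activity summarized as Z-AUC.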
# 3D7 = test: qHTS profiling for inhibitors of Plasmodium falciparum proliferation (AID 504749); further: potency means the concentration at half of the fitted maximal effect; nearly all actives have a fitted effect of over 60% in size; conditions: P. falciparum in erythrocytes, SYBR Green DNA, 72 h; series mostly up to 28.7 µM
# Method in brief: (§1)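 Fluorescence of SYBR Green-bound parasite DNA, read at 485/535 nm, served as the growth measure. Infected erythrocytes were cultured with compound 72 h; artemisinin (0.29 uM) and DMSO wells defined the normalization range.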
# 7G8 = test: as above; conditions: P. falciparum in erythrocytes, SYBR Green DNA, 72 h; series mostly up to 28.7 µM
# Method in brief: as §1
# AA1029 = test: as above; conditions: P. falciparum in erythrocytes, SYBR Green DNA, 72 h; series mostly up to 28.7 µM
# Method in brief: as §1
# [2] = target: Cytochrome P450 3A4 (Homo sapiens) (UniProt P08684); test: qHTS for inhibitors of CYP3A4 against the NCATS DSHEA and TCM libraries (AID 1919971); conditions: recombinant CYP3A4 enzyme activity, luminescence qHTS; series mostly up to 34.1 µM;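 further: on the % scale 0 is the no-effect control and ±100 the full control effect; inhibition lowers luminescence from luciferin made by CYP3A4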
# Chain of Cytochrome P450 3A4 (Homo sapiens) (P08684 whole entry, looked up, canonical isoform): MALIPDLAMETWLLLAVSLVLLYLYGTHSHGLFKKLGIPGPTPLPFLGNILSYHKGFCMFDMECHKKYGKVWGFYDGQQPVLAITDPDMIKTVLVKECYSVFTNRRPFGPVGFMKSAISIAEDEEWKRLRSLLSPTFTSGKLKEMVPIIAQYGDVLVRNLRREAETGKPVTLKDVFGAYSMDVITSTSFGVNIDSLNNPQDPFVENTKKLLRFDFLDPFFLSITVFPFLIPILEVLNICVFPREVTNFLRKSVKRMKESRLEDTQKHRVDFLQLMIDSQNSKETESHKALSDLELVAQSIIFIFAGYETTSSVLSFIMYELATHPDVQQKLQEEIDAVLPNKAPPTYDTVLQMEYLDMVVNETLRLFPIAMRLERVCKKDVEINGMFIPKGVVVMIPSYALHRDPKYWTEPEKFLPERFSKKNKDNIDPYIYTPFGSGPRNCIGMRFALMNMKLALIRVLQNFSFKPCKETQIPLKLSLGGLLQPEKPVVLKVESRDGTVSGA
# Method in brief: (§2)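 Isoform-specific enzyme and substrate levels; enzyme-free wells as background. Reaction: 1x NADPH regenerating system, 30-45 min, room temperature, shielded from light; luminescent detection reagent added, 30 min.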
# [3] = target: Cytochrome P450 2D6 (Homo sapiens) (UniProt P10635); test: qHTS for inhibitors of CYP2D6 against the NCATS DSHEA and TCM libraries (AID 1919972); conditions: CYP2D6 enzymatic inhibition, luminescence qHTS; series mostly up to 34.1 µM; further: on the % scale 0 is the no-effect control and ±100 the full control effect
# Chain of Cytochrome P450 2D6 (Homo sapiens) (P10635 whole entry, looked up): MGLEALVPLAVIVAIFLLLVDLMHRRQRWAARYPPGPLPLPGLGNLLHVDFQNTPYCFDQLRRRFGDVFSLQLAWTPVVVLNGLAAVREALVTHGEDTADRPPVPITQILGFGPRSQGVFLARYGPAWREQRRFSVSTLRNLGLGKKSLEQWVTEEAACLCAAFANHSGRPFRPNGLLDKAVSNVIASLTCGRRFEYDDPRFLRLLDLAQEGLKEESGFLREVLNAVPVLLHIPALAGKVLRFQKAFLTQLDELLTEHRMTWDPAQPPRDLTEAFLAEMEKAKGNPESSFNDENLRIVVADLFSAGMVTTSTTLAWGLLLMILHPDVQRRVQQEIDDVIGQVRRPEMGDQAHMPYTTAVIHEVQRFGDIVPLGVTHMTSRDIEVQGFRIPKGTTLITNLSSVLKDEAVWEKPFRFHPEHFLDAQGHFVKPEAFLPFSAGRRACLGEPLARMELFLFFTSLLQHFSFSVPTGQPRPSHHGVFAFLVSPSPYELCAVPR
# Method in brief: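 qHTS, concentration–response format with most substances from 19.5 nM. CYP2D6 + pro-luciferin substrate, 15 min with compound, then 1x NADPH regen, 30–45 min RT dark. Glo detection 30 min, luminescence. Quinidine control.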
# [4] = target: Cytochrome P450 2C9 (Homo sapiens) (UniProt P11712); test: qHTS for inhibitors of CYP2C9 against the NCATS DSHEA and TCM libraries (AID 1919973); conditions: recombinant CYP2C9 enzyme activity, luminescence; series mostly up to 34.1 µM;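 further: luminogenic pro-luciferin CYP2C9 substrate turned into luciferin with NADPH regeneration; on the % scale 0 is the no-effect control and ±100 the full control effect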
# Chain of Cytochrome P450 2C9 (Homo sapiens) (P11712 whole entry, looked up): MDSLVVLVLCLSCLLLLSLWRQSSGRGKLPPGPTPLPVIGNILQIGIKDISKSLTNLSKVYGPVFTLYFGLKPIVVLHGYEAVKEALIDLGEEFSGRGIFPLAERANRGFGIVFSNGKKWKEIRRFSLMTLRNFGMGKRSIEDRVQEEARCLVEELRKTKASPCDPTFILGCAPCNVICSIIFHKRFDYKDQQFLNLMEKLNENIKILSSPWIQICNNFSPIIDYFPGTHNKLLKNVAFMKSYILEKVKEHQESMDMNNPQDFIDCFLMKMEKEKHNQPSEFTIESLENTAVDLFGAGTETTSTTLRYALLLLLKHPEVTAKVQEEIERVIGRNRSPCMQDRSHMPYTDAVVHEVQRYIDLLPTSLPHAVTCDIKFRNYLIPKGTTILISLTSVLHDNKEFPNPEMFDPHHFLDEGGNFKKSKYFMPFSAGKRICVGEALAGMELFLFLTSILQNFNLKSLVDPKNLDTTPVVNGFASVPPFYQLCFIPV
# Method in brief: as §2
# [5] = target: Cytochrome P450 2C19 (Homo sapiens) (UniProt P33261); test: qHTS for inhibitors of CYP2C19 against the NCATS DSHEA and TCM libraries (AID 1919974); conditions: CYP2C19 enzyme inhibition, luminescence qHTS; series mostly up to 34.1 µM;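 further: luminescence from luciferin released by CYP2C19 oxidation of a pro-luciferin substrate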; further: potency means the concentration at half of the fitted maximal effect
# Chain of Cytochrome P450 2C19 (Homo sapiens) (P33261 whole entry, looked up): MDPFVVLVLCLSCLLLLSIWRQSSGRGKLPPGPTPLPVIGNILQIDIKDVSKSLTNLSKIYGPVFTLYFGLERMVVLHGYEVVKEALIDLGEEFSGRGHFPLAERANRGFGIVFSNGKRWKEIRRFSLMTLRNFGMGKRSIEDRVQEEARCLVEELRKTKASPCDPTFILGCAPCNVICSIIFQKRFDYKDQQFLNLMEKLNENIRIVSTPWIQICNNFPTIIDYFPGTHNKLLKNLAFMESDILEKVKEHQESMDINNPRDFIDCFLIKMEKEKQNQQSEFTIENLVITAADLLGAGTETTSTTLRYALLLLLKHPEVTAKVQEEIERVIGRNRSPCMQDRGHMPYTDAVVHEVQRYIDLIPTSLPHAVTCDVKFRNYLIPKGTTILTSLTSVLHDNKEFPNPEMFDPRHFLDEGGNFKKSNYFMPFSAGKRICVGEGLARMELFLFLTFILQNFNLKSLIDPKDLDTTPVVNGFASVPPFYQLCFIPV
# Method in brief: as §2
# [6] = KB-3-1 P-gp reporter qHTS against the NCATS DSHEA and TCM libraries (AID 1919975); conditions: KB-3-1 parental cells, CellTiter-Glo luminescence viability, 72 h; series mostly up to 26.1 µM; further: 0% is about no effect
# Method in brief: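 Cell viability qHTS: 500 KB-3-1 cells/well, substances in titration, ~72 h, 37C; luminescent CellTiter-Glo read.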
# [7] = target: Cytochrome P450 1A2 (Homo sapiens) (UniProt P05177); test: qHTS for inhibitors of CYPIA2 against the NCATS DSHEA and TCM libraries (AID 1919976); conditions: recombinant CYP1A2 enzyme activity, luminescence; series mostly up to 37 µM; further: potency means the concentration at half of the fitted maximal effect
# Chain of Cytochrome P450 1A2 (Homo sapiens) (P05177 whole entry, looked up): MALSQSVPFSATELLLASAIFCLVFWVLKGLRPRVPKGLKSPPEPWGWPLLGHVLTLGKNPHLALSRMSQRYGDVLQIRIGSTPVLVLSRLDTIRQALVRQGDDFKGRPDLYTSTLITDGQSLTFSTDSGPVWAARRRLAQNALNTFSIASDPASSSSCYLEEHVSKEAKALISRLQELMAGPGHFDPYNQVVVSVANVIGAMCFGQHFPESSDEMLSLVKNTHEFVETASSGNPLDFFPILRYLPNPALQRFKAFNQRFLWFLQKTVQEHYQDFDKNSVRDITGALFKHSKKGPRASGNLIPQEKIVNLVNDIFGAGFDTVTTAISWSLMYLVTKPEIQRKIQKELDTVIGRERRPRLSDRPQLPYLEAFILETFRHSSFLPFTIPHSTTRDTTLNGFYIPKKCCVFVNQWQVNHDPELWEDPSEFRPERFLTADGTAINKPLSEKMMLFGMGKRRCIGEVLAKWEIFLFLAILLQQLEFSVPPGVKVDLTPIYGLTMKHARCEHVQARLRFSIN
# Method in brief: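 Furafylline served as the plate control. Compounds met CYP1A2 and pro-luciferin substrate 15 min before NADPH regeneration solution (1x) was added; after 30-45 min at RT, P450-Glo reagent was added for 30 min and luminescence was measured.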
# [8] = qHTS Counterscreen for compound interference against the NCATS DSHEA and TCM libraries (AID 1919978); conditions: firefly luciferase detection reagent interference, luminescence;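 further: compounds preincubated with 1 µM D-luciferin or buffer before detection reagent; % of control where 0% means no effect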
# Method in brief: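 Interference check: test samples were incubated with D-luciferin (final 1 uM) or buffer only for 15 min, room temperature, in a qHTS titration up to 39.8 uM, then developed with detection reagent and read by luminescence.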
# [9] = Dual reporter qHTS for agonist of Pregnane X Receptor (hPXR) against the NCATS DSHEA and TCM libraries: Fluorescence readout (AID 1920058); conditions: PXR dual reporter cells; series mostly up to 40 µM; further: 0% is about no effect
# Method in brief: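 In this qHTS counter-read, reporter-bearing HepG2 cells in charcoal-stripped serum received substances for approximately 24 h before viability was assessed fluorometrically with CellTiter-Fluor.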
# [10] = target: Nuclear receptor subfamily 1 group I member 2 (Homo sapiens) (UniProt O75469); test: Dual reporter qHTS for agonist of Pregnane X Receptor (hPXR) against the NCATS DSHEA and TCM libraries: Luminescence readout (AID 1920059); conditions: hPXR dual reporter cells, luciferase luminescence agonist; series mostly up to 40 µM; further: 0% is about no effect
# Chain of Nuclear receptor subfamily 1 group I member 2 (Homo sapiens) (O75469 whole entry, looked up): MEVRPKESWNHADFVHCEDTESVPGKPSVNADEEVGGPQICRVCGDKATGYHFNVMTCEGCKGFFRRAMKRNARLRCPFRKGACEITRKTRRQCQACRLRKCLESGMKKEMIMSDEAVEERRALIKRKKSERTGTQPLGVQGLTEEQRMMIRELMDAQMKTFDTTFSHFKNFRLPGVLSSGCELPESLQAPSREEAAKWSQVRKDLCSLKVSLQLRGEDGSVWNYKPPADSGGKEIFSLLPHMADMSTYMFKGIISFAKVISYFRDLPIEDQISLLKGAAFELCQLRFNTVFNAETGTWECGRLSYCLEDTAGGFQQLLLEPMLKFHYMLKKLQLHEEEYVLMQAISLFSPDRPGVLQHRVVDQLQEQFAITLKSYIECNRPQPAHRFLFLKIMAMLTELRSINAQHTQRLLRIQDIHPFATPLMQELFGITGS
# Method in brief: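 hPXR-LucHepG2 cells in phenol red-free DMEM with 5% charcoal-stripped FBS, 2000 cells/well, attached 5 h, then exposed 24 h at 37C to compounds; rifampicin as positive agonist control (2.8 nM–92 uM). Luciferase luminescence read.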
# [11] = target: Nuclear receptor subfamily 1 group I member 2 (Homo sapiens) (UniProt O75469); test: Dual reporter qHTS for antagonist of Pregnane X Receptor (hPXR) against the NCATS DSHEA and TCM libraries: Luminescence Readout (AID 1920060); conditions: hPXR dual reporter cells, luciferase luminescence, antagonist mode; series mostly up to 40 µM;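 further: HepG2 cells carrying hPXR luciferase reporter stimulated with rifampicin at 2 µM; 0% is about no effect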
# Method in brief: (§3)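 In antagonist mode, 2 uM rifampicin was added to hPXR-Luc HepG2 cells alongside test substances, incubated 24 h at 37 C; luminescence gave reporter activity, and CellTiter-Fluor fluorescence (405/540 nm) gave viability.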
# [12] = Dual reporter qHTS for antagonist of Pregnane X Receptor (hPXR) against the NCATS DSHEA and TCM libraries: Fluorescence Readout (AID 1920061); conditions: PXR dual reporter cells, antagonist mode; series mostly up to 40 µM; further: 0% is about no effect
# Method in brief: as §3
# [13] = qHTS profiling for inhibitors of Plasmodium falciparum proliferation (AID 504749); further: potency means the concentration at half of the fitted maximal effect; nearly all actives have a fitted effect of over 60% in size; conditions: P. falciparum in erythrocytes, SYBR Green DNA, 72 h
# Method in brief: as §1
# [14] = target: Luciferin 4-monooxygenase (Photinus pyralis) (UniProt P08659); test: Primary firefly luciferase (FLuc) qHTS assay for identification of artifact compounds. (AID 1845220); conditions: purified firefly luciferase, luminescence, 5 min; series mostly up to 54.1 µM; further: nearly all actives have a fitted effect of over 60% in size
# Method in brief: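 qHTS, 15 min compound preincubation with substrate (10 uM luciferin, 10 uM ATP) at RT, then 10 nM FLuc; 5 min; luminescence; % inhibition vs no-enzyme/DMSO controls, 4-parameter Hill fit.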
# [15] = test system: Nanoluciferase (engineered Oplophorus gracilirostris luciferase); test: Primary Nanoluciferase (NLuc) qHTS assay for identification of artifact compounds. (AID 1845222); conditions: NLuc-conditioned medium, Nano-Glo luminescence, 5 min; series mostly up to 54.1 µM;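 further: 0% = DMSO and -100% = no enzyme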
# Method in brief: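 Luminescence read-out of secreted NLuc in S16 cell conditioned medium (1:55); compounds tested with 15 min RT preincubation, then Nano-Glo substrate 1:100, 5 min. % inhibition vs no-enzyme and DMSO controls, 4-parameter Hill fit.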
# [16] = Primary redox qHTS assay for identification of artifact compounds. (AID 1845223); conditions: Amplex Red/HRP redox cycling with DTT, fluorescence; series mostly up to 53.8 µM;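 further: 0% = DMSO and 100% = reference compound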
# Method in brief: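 Redox-cycling detection via DTT (250 uM final) oxidation coupled to Amplex Red (25 uM)/HRP (250 mU/mL) in HBSS. 15 min preincubation plus 30 min after DTT, room temperature. Ex/Em 525/598 nm; 4-parameter Hill fit against DMSO and 10 uM DA3003.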
# [17] = measured here: PEO1 parental Z-AUC
compound,measurement,setting,value
O=[N+]([O-])c1ccc(O)c2ncccc12,Z-AUC,[1],-0.66 (inactive)
same,Z-AUC,[1]; [17],-0.828
same,Z-AUC,[1]; measured here: PEO4 Z-AUC,-1.06
same,Potency,3D7,11.2 µM (active)
same,Potency,7G8,11.2 µM (active)
C[C@H]1C[C@H]2[C@@H]3CCC4=CC(=O)C=C[C@]4(C)[C@H]3C(=O)C[C@]2(C)[C@@]1(O)C(=O)CO,Z-AUC,[1],1.47 (inactive)
same,Z-AUC,[1]; [17],0.72
same,Z-AUC,[1]; measured here: PEO4 Z-AUC,0.786
CC1(C)O[C@@H]2C[C@H]3[C@@H]4CCC5=CC(=O)C=C[C@]5(C)[C@@]4(F)[C@@H](O)C[C@]3(C)[C@]2(C(=O)CO)O1,Z-AUC,[1],0.569 (inactive)
same,Z-AUC,[1]; [17],1.66
same,Z-AUC,[1]; measured here: PEO4 Z-AUC,0.813
CC(NCCC(c1ccccc1)c1ccccc1)c1ccccc1 (stereo not given),Potency,7G8,2.24 µM (active)
same,Potency,AA1029,12.6 µM (active)
O=C(O)CCCC[C@@H]1SC[C@@H]2NC(=O)N[C@@H]21,outcome,[2],inactive
same,outcome,[3],inactive
same,outcome,[4],inactive
same,Potency,[5],3.55 µM (active)
same,outcome,[6],inactive
same,Potency,[7],3.98 µM (active)
same,max response,[8],3.76% (inactive)
same,outcome,[9],inactive
same,outcome,[10],inactive
same,outcome,[11],inactive
same,outcome,[12],inactive
C[N+](C)(C)CCO,outcome,[2],inactive
same,outcome,[3],inactive
same,outcome,[4],inactive
same,Potency,[5],inactive
same,outcome,[6],inactive
same,Potency,[7],inactive
same,max response,[8],2.09% (inactive)
same,outcome,[9],inactive
same,outcome,[10],inactive
same,outcome,[11],inactive
same,outcome,[12],inactive
CN1CCCN=C1/C=C/c1cccs1,Z-AUC,[1],0.33 (inactive)
same,Z-AUC,[1]; [17],0.491
same,Z-AUC,[1]; measured here: PEO4 Z-AUC,0.415
CCCCCCOC(=O)NC(=N)c1ccc(NCc2nc3cc(C(=O)N(CCC(=O)OCC)c4ccccn4)ccc3n2C)cc1,Z-AUC,[1],1.19 (inactive)
same,Z-AUC,[1]; [17],0.495
same,Z-AUC,[1]; measured here: PEO4 Z-AUC,0.615
CC1(C)O[C@@H]2C[C@H]3[C@@H]4C[C@H](F)C5=CC(=O)C=C[C@]5(C)[C@@]4(F)[C@@H](O)C[C@]3(C)[C@]2(C(=O)CO)O1,Z-AUC,[1],-1.1 (inactive)
same,Z-AUC,[1]; [17],0.399
same,Z-AUC,[1]; measured here: PEO4 Z-AUC,-0.582
CCC1=C[C@@H]2CN(C1)Cc1c([nH]c3ccccc13)[C@@](C(=O)OC)(c1cc3c(cc1OC)N(C)[C@H]1[C@@](O)(C(=O)OC)[C@H](OC(C)=O)[C@]4(CC)C=CCN5CC[C@]31[C@@H]54)C2,Z-AUC,[1],-1.05 (inactive)
same,Z-AUC,[1]; [17],-1.03
same,Z-AUC,[1]; measured here: PEO4 Z-AUC,-1.04
Nc1c2ccccc2nc2ccccc12,Potency,[13]; parasite line A,7.94 µM (active)
same,Potency,[13]; parasite line B,11.2 µM (active)
same,Potency,7G8,3.16 µM (active)
same,Potency,AA1029,7.08 µM (active)
O=C(O)[C@H](O)[C@@H](O)[C@H](O[C@@H]1O[C@H](CO)[C@H](O)[C@H](O)[C@H]1O)[C@H](O)CO,Z-AUC,[1],0.899 (inactive)
same,Z-AUC,[1]; [17],1.15
same,Z-AUC,[1]; measured here: PEO4 Z-AUC,1.21
O=C(Nc1ccc(S(=O)(=O)N2CCOCC2)cc1)c1cc(Cl)ccc1NS(=O)(=O)c1ccc(Cl)s1,Z-AUC,[1],1.19 (inactive)
same,Z-AUC,[1]; [17],0.998
same,Z-AUC,[1]; measured here: PEO4 Z-AUC,1.36
CCCCCCCCCCCCCCCC[n+]1ccccc1,Potency,[13]; parasite line A,6.31 µM (active)
same,Potency,[13]; parasite line B,6.31 µM (active)
same,Potency,3D7,4.47 µM (active)
same,Potency,7G8,5.01 µM (active)
same,Potency,AA1029,5.01 µM (active)
O=[N+]([O-])c1ccc(-c2nc(-c3ccc(F)cc3)c(-c3ccncc3)[nH]2)cc1,Potency,[14],inactive
same,Potency,[15],inactive
same,outcome,[16],inactive
same,Z-AUC,[1],1.31 (inactive)
same,Z-AUC,[1]; [17],0.274
same,Z-AUC,[1]; measured here: PEO4 Z-AUC,0.382
CCOC(=O)O[C@]1(C(=O)OCCl)CC[C@H]2[C@@H]3CCC4=CC(=O)C=C[C@]4(C)[C@H]3[C@@H](O)C[C@@]21C,Z-AUC,[1],1.04 (inactive)
same,Z-AUC,[1]; [17],0.868
same,Z-AUC,[1]; measured here: PEO4 Z-AUC,1.23
CC1CC(=O)NN=C1c1ccc(NCC(C)(C)NCC(O)COc2cc(Cl)ccc2C#N)cc1 (stereo not given),Potency,[14],inactive
same,Potency,[15],inactive
same,outcome,[16],inactive
Nc1ccc2cc3ccc(N)cc3nc2c1,Potency,7G8,2.24 µM (active)
CN1CCC(Nc2ncc3ncnc(Nc4ccc(F)c(Cl)c4)c3n2)CC1,Potency,[13]; parasite line A,8.91 µM (active)
same,Potency,[13]; parasite line B,10 µM (active)
same,Potency,7G8,2.51 µM (active)
same,Potency,AA1029,10 µM (active)
COc1c(C)c2c(c(O)c1C/C=C(\C)CCC(=O)OCCN1CCOCC1)C(=O)OC2,Z-AUC,[1],0.671 (inactive)
same,Z-AUC,[1]; [17],0.614
same,Z-AUC,[1]; measured here: PEO4 Z-AUC,0.906
CNC[C@H](O)[C@@H](O)[C@H](O)[C@H](O)CO,Z-AUC,[1],-0.453 (inactive)
same,Z-AUC,[1]; [17],-0.0353
same,Z-AUC,[1]; measured here: PEO4 Z-AUC,0.238
O=C(Nc1ccc(Cl)cc1)Nc1ccc(Cl)c(Cl)c1,Potency,[13]; parasite line A,3.16 µM (active)
same,Potency,[13]; parasite line B,3.98 µM (active)
same,Potency,3D7,5.01 µM (active)
same,Potency,7G8,0.501 µM (active)
same,Potency,AA1029,5.62 µM (active)
